Shown are actives, neighbours in structure and some others; about 2.4% of the full set was active somewhere.
ATXN viability – Viability Counterscreen for Primary qHTS for Inhibitors of ATXN expression; S2 cells (HEK-293 line with an ATXN2-luciferase reporter) viability, CellTiter-Fluor protease fluorescence, 24 h; Potency, µM (highest dose often 56.7 µM), actives largely listed as cytotoxic; 0.49% of 400,000 active; AID 651635, 2014; also: nearly all actives have a fitted effect of over 40% in size
TGFb inhibitor – qHTS for Inhibitors of TGF-b. Potency, µM (doses to about 46.1 µM), inactives show at the highest dose activity, negative = inhibition, actives largely listed as inhibitors. HepG2 CAGA-GFP TGF-b/SMAD3 reporter, GFP fluorescence, 18 h; TGF-beta stimulated, 500 pg/mL final. 1.2% of 410,000 active. AID 588855, 2011; also: % is scaled to controls: 0 for no effect and ±100 for the full control effect; nearly all actives have a fitted effect of over 65% in size
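First, reporter cells (HEPG2 CAGA-GFP) rested 2 h at 37 degrees C. Next, compounds were pinned in and TGF-beta added to 500 pg/mL final. After 18 h, GFP was imaged per cell and summed per well.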
Apoferritin bind – qHTS Assay for Identification of Novel General Anesthetics; AID 485281, 2010; 0.074% of 350,000 active; apoferritin/1-aminoanthracene competitive binding, fluorescence; Ferritin light chain (Equus caballus), P02791; Potency, µM (titrated, usually from 77.5 µM), without a hit: at the highest dose activity change, negative = displacement, hits mostly inhibitors; also: % is scaled to controls: 0 for no effect and ±100 for the full control effect; nearly all actives have a fitted effect of over 20% in size
Target sequence (P02791 2-175 limits assumed): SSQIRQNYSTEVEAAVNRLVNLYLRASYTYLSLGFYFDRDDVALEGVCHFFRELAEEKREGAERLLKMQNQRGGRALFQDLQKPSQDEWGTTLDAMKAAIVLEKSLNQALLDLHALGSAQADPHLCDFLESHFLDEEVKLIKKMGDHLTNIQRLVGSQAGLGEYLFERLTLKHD
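Steps: apoferritin (10 uM) was premixed with half-saturated 1-AMA in PBS, compounds were pin-transferred, plates stood 10 min at room temperature, fluorescence was read at 380/535 nm, and curves were fitted with a Hill equation.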
ATXN2 expr inh – Primary qHTS for Inhibitors of ATXN expression; HEK-293 ATXN2-luciferase reporter, luminescence, 24 h; Potency, µM (doses to about 57 µM), without a hit: at the top dose activity change, negative = inhibition, actives largely listed as inhibitors; 0.72% of 360,000 active; AID 1745845, 2022; also: % is scaled to controls: 0 for no effect and ±100 for the full control effect; nearly all actives have a fitted effect of over 55% in size
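qHTS (up to 57 uM final) was run with 24 h compound exposure of reporter cells at 37 °C. Each well was multiplexed: SteadyGlo luminescence measured ATXN2-luciferase expression after a fluorogenic Gly-Phe-AFC viability readout (25 uM final).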
HepG2 tox – qHTS for Inhibitors of TGF-b: Cytotox Counterscreen. HepG2 CAGA-GFP viability, ATP luminescence, 18 h. Potency, µM (highest dose often 46.1 µM), without a hit: at the top dose activity change, negative = cytotoxicity, usual class: cytotoxic. 0.76% of 410,000 active
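HepG2 CAGA-GFP cells (1000/well, DMEM with 1% FBS) received compound, then TGF-beta at 500 pg/mL final, and were incubated 18 hours at 37 degrees C. Viability was read by CellTiter-Glo luminescence. Media-only wells were set as complete cell-killing and DMSO as no toxicity.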
An asterisk follows results filed as active; i = inactive; ? = inconclusive; · = no result given. Calls follow the shape of the dose curve; as a rule, active = well fitted curve in the direction sought with a large enough effect; inconclusive = small, poorly fitted or top-dose-only effect, or another doubt; inactive = no such curve, though single readings can be large; an effect the other way counts as inactive or inconclusive. Potency is read from the fitted curve at half-maximal effect.

SMILES	ATXN viability	TGFb inhibitor	Apoferritin bind	ATXN2 expr inh	HepG2 tox
COC(=O)c1cn(S(=O)(=O)c2ccccc2)c2ccccc12	?	0%	-4%	-96%	-10%
F/C(COc1ccc2c(c1)[nH]c1ccccc12)=C1/CN2CCC1CC2	·	·	4%	·	·
CN1C2CCC1/C(=C/c1ccccn1)C(=O)/C2=C\c1ccccn1	?	2.8µM*	-9%	?	10µM*
COc1ccc(-n2nnnc2C(c2ccnc3ccccc23)N2CCC(n3c(=O)[nH]c4ccccc43)CC2)cc1 (stereo unspecified)	?	-35%	·	?	0%
Fc1ccc(CCNCc2ccc(Cl)c(Cl)c2)cc1	?	?	-19%	?	13µM*
CC(=O)Nc1ccc(CC(=O)N2CCN(Cc3ccccc3)CC2)cc1	i	1%	-2%	-2%	9%
Clc1ccc(CCC(Cn2ccnc2)Sc2c(Cl)cccc2Cl)cc1 (stereo unspecified)	?	?	·	?	13µM*
CCc1ccc(CNCCc2ccc(F)cc2)cc1	i	14%	-1%	-14%	-43%
O=C(CBr)Nc1ccc(Cl)cc1C(=O)c1ccccc1F	i	·	·	-7%	·
Fc1ccc(C(OCCN2CCN(C/C=C/c3ccccc3)CC2)c2ccc(F)cc2)cc1	·	·	48%	·	·
CCC(=O)[C@@H](C)[C@@H](O)[C@H](C)C[C@@H](C)C1OC(=O)C[C@@]2(O)CC=C(C)C(O2)C(C)=CCCC[C@H](O[C@H]2C[C@@H](OC(N)=O)[C@H](O)[C@@H](C)O2)C=C[C@H](C)C[C@H]1C (stereo partly specified)	14µM*	·	·	-54%	·
CSCC[C@@H](NC(=O)[C@@H](Cc1ccccc1)NC(=O)CNC(=O)CNC(=O)[C@@H](N)Cc1ccc(O)cc1)C(=O)O	·	·	·	5%	·
COc1ccccc1NC(=O)N(Cc1ccc2c(c1)OCO2)C1CCN(Cc2ccccc2)CC1	?	8.9µM*	-1%	?	-29%
CN(CC1COc2ccccc2O1)c1nc(-c2cccnc2)nc2ccccc12 (stereo unspecified)	i	?	-14%	60%	5µM*
CC(C)c1c(C(=O)NC(c2cccnc2)C(F)(F)F)cnn1-c1nccc(-c2cccs2)n1 (stereo unspecified)	i	·	·	·	·
O=C1NC(=O)C(=Cc2ccc(SC3CCCCC3)o2)C(=O)N1	·	?	?	18µM*	-59%
Cc1c(O)c(O)cc2c1CC=C1[C@]3(C)CC[C@]4(C)CC[C@@](C)(C(=O)O)CC4[C@]3(C)CC[C@]12C (stereo partly specified)	·	·	-18%	·	·
CCOc1ccc(N2C(=O)/C(=C\c3cccs3)C(=O)NC2=S)cc1	35µM*	?	-9%	32µM*	-33%
CC1OC(O[C@@H]2C(O)CC(O[C@@H]3C(O)C[C@@H](OC4CC[C@]5(C)[C@H](CC[C@H]6[C@@H]5CC[C@]5(C)C(C7=CC(=O)OC7)C(O)C[C@@]65O)C4)OC3C)OC2C)CC(O)C1O (stereo partly specified)	·	·	-3%	·	·
OC12C3C4CC5C6C4C1C6C(C53)N2CCc1cccc(F)c1 (stereo unspecified)	·	·	-8%	·	·
CCOC(=O)[C@]12Cc3cc(Cl)ccc3[C@H]1N(Cc1ccccc1)C(=O)c1cc(OC)ccc12	13µM*	·	·	18µM*	·
O=c1[nH]c2ccccc2n1C1CCN(C(c2ccccc2)c2nnnn2-c2ccc3c(c2)OCCO3)CC1 (stereo unspecified)	·	?	·	?	10%
CC1=C(O)C(=O)C=C2C1=CC=C1C2(C)CCC2(C)C3CC(C)(C(=O)O)CCC3(C)CCC12C (stereo unspecified)	5.6µM*	2µM*	·	4.5µM*	3.2µM*
COC(=O)[C@@H]1[C@@H](C(=O)OC)C2(c3ccccc3-c3ccccc32)N(c2ccc(Cl)cc2)N1C#N	7.1µM*	?	4%	7.1µM*	11µM*
C=CC[C@@H](CC/C=C/C=C/CC/C=C\[C@@H]1CSC([C@@H]2C[C@@H]2C)=N1)OC	·	14µM*	·	?	-59%
CC(=O)OC1CC2(O)C3CCC4CC(O)CCC4(C)C3CCC2(C)C1C1=CC(=O)OC1 (stereo unspecified)	?	2µM*	·	0.32µM*	-44%
